Rows were chosen to be rich in hits. Some 2.8% of all compounds tested hit in one or more screens of this group.
MITF TRPM1 HTS: activators of MITF-driven TRPM1 promoter activity in SK-MEL-5 cells; activation, % at 12.5 µM; 300,000 compounds, 0.75% hits; SK-MEL-5 TRPM1-promoter luciferase, 24 h; % of positive control, neutral wells = 0; AID 588334;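 active = mean activation of at least 80% with every replicate also reaching 80%; inconclusive = mean reaches 80% but some replicate falls short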
FXN GAA850 act: activators of GAA850 frataxin (FXN) promoter. HEK293 lucGAA850 FXN promoter luciferase reporter, 24 h; percent of 10 µM SAHA response. activation, % at 6 µM. 360,000 compounds, 0.56% hits. AID 540364;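 active = activation above the average of all compounds screened plus 3 SD, cutoff fixed separately per campaign, cut at about 7.5% in these data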
esBAF inh: blocks esBAF chromatin remodeling in mouse ES cells | AID 602393 | 350,000 compounds, 2% hits | Bmi1-luciferase knock-in reporter, 24 h; 100% = twice the neutral-well signal | reporter increase, % at 12.5 µM; in the data active = activation above about 40%; inconclusive = no clear call, values can overlap the other calls;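 note: a rise in the Bmi1 reporter signal indicates esBAF inhibition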
Wnt act: activators of Wnt/beta-catenin signaling. AID 743398. Wnt/beta-catenin reporter cell assay, activator, plate reader. 300,000 compounds, 1.2% hits. activation, % at 9.35 µM; in the data active = activation above about 30%, passing the limit was not always enough; inconclusive = no clear call, values can overlap the other calls
GAA30 FXN cntr: GAA30 FXN promoter activation counter-screen; shares compounds with FXN GAA850 act; HEK293 lucGAA30 FXN promoter luciferase, 24 h; DMSO = 0%, 5 µM ipriflavone = 100%; activation, % at 6 µM; 1,900 compounds, 66% hits;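 active = mean activation above the mean of solvent-only control wells plus 3 SD, cut at about 22% in these data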;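 note: counterscreen of GAA850 promoter hits where activity marks nonselective or luminescence artifacts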
FXN GAA850 conf: confirmation of GAA850 frataxin (FXN) promoter activators; shares compounds with FXN GAA850 act; HEK293 lucGAA850 FXN promoter luciferase reporter, 24 h; 100% = activation by SAHA; activation, % at 6 µM; 1,900 compounds, 86% hits; AID 588351;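 active = mean activation above a set limit taken from the primary screen, cut at about 8% in these data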
Each line names hits and unclear results; the compound was inactive in the other large screens (follow-up assays come after a bar, where shown).

CNC(=O)C[C@H]1CC[C@@H]2[C@@H](COc3ccc(NC(=O)c4cnccn4)cc3C(=O)N2C)O1	none (no result: MITF TRPM1 HTS, FXN GAA850 act, Wnt act)
COCCNC(=O)C[C@@H]1CC[C@H]2[C@H](COc3ccc(NC(=O)COC)cc3C(=O)N2C)O1	none (no result: MITF TRPM1 HTS, FXN GAA850 act, Wnt act)
Cc1ccc(-n2c(C)nn(CCOc3ccccc3)c2=O)cc1	FXN GAA850 act 9.3, esBAF inh 45 | GAA30 FXN cntr 98 | FXN GAA850 conf 27
O=c1[nH]c(COc2ccc(Cl)cc2Br)nc2ccccc12	none (no result: esBAF inh)
COc1ccc(-c2cc(-c3ccccc3)n[nH]2)c(O)c1	FXN GAA850 act 8.2, esBAF inh 83.4 | GAA30 FXN cntr 121.0 | FXN GAA850 conf 38.4
O=C(COC(=O)/C=C/c1ccc(C(F)(F)F)cc1)NCCC1=CCCCC1	none
CC/C(=C\C1CCCCC1)C(NP(=O)(c1ccccc1)c1ccccc1)c1ccccc1 (configuration not stated)	FXN GAA850 act 13.2 | GAA30 FXN cntr 29.7 | FXN GAA850 conf 18.6
O=C(N/N=C/c1ccc(OCc2ccc(F)cc2)cc1)c1ccccc1	none (no result: esBAF inh)
c1ccc2c(c1)oc1c(N3CCOCC3)ncnc12	none (no result: esBAF inh, Wnt act)
CC(C)(C)n1nnnc1C(c1ccc(C(F)(F)F)cc1)N(Cc1ccc(F)cc1)Cc1ccco1 (configuration not stated)	FXN GAA850 act 8.7 (no result: Wnt act) | GAA30 FXN cntr inactive | FXN GAA850 conf 14
CC(=O)Nc1ccc(S(=O)(=O)Nc2nc3ccc(C)cc3s2)cc1	none (no result: MITF TRPM1 HTS, Wnt act)
CCOC(=O)c1c(NC(=O)CSc2nnc(-c3c[nH]c4ccccc34)n2CCOC)sc2c1CCCCC2	FXN GAA850 act 17.4 (no result: MITF TRPM1 HTS) | GAA30 FXN cntr inactive | FXN GAA850 conf 8.2
Cn1cc(CN2CCCC(CNC(=O)c3ccc4c(c3)OCO4)C2)c2ccccc21 (configuration not stated)	FXN GAA850 act 10.9 | GAA30 FXN cntr inactive | FXN GAA850 conf 12.6
CC1=CC(=C(C#N)c2nc3ccccc3s2)C=C(C)N1CC1CCCO1 (configuration not stated)	FXN GAA850 act 7.8 (no result: esBAF inh) | GAA30 FXN cntr 39 | FXN GAA850 conf 32
CC(/C=N/NC(=O)c1sc(N)nc1C)=C\c1ccccc1	MITF TRPM1 HTS 120.0, FXN GAA850 act 8.1, Wnt act inconclusive (no result: esBAF inh) | GAA30 FXN cntr 116.3 | FXN GAA850 conf 41.3
COCCNc1nnc(SC(C)C(=O)Nc2ccc(-c3nc4ccc(C)cc4s3)cc2)s1 (configuration not stated)	FXN GAA850 act 8.8 (no result: Wnt act) | GAA30 FXN cntr 74.5 | FXN GAA850 conf 28.7
O=C(N/N=C/c1ccc(OC(=O)c2ccco2)cc1)c1ccccn1	FXN GAA850 act 7.8 (no result: esBAF inh) | GAA30 FXN cntr 114.8 | FXN GAA850 conf 33.0
COc1ccc(NC(=O)Nc2ccc3c(c2)C(=O)N([C@H](C)CO)C[C@H](C)[C@H](CN(C)Cc2ccc4c(c2)OCO4)OCCCC[C@H](C)O3)cc1	none (no result: MITF TRPM1 HTS, FXN GAA850 act, Wnt act)
CN(C)C(=O)C[C@@H]1CC[C@H](NC(=O)NC2CCCCC2)[C@H](CO)O1	none (no result: MITF TRPM1 HTS, FXN GAA850 act, Wnt act)
CC=Cc1ccc2n(c1=O)C[C@H]1[C@H](CO)[C@@H](C(=O)N[C@@H](C)c3ccccc3)[C@@H]2N1Cc1ccncc1 (mixture of isomers)	none (no result: MITF TRPM1 HTS, FXN GAA850 act, Wnt act)
CC(C)Cn1c(=O)[nH]c(=O)c2c(C(F)(F)F)cc(-c3ccccc3)nc21	FXN GAA850 act 7.7 | GAA30 FXN cntr inactive | FXN GAA850 conf 16
Cn1c2ccccc2c(=O)c2cc(NCCCN3CCOCC3)ccc21	FXN GAA850 act 17.2 | GAA30 FXN cntr 142.6 | FXN GAA850 conf 58.4
CC1CCCc2sc3nc(N4CCN(CCO)CC4)n4ncnc4c3c21 (configuration not stated)	FXN GAA850 act 8.1 (no result: MITF TRPM1 HTS, Wnt act) | GAA30 FXN cntr 33 | FXN GAA850 conf 21
CCCCOC(=O)Nc1ccc2c(C)cc(=O)oc2c1	FXN GAA850 act 7.7, esBAF inh 68, Wnt act 59 (no result: MITF TRPM1 HTS) | GAA30 FXN cntr 120 | FXN GAA850 conf 39
Cc1ccc(Nc2nc(N)nc(CCl)n2)cc1	Wnt act 39.1 (no result: MITF TRPM1 HTS, esBAF inh)
CC[C@]1(C(=O)OC)[C@H]2C(=O)N(Cc3ccccc3)C(=O)[C@H]2[C@H]2CN=C(SCc3ccc(C(=O)OC)cc3)N21	FXN GAA850 act 9.5 | GAA30 FXN cntr inactive | FXN GAA850 conf 10.9
CN(C)CC(=O)N[C@@H]1CC[C@@H](CCn2cc(CN(C)C)nn2)O[C@@H]1CO	none (no result: MITF TRPM1 HTS, FXN GAA850 act, Wnt act)
C[C@@H]1CCCCO[C@H](CN(C)C(=O)NC2CCCCC2)[C@@H](C)CN([C@H](C)CO)C(=O)c2cc(NC(=O)NC3CCCCC3)ccc2O1	none (no result: MITF TRPM1 HTS, FXN GAA850 act, Wnt act)
C[C@@H]1CN([C@H](C)CO)C(=O)Cc2cc(NC(=O)Cc3cn(C)c4ccccc34)ccc2O[C@@H]1CN(C)S(C)(=O)=O	none (no result: MITF TRPM1 HTS, FXN GAA850 act, Wnt act)
Cc1ccc(NC(=O)N2CCc3ccccc3C2)cc1C	MITF TRPM1 HTS 95, esBAF inh 61, Wnt act inconclusive
O=C(Nc1ccc2c(c1)OCO2)N[C@@H]1C=C[C@@H](CC(=O)N2CCN(c3ccccc3)CC2)O[C@H]1CO	none (no result: MITF TRPM1 HTS, FXN GAA850 act, Wnt act)
CN(c1ccc(C(=O)NCCSC(C)(C)C)cc1)S(C)(=O)=O	FXN GAA850 act 8.1 (no result: Wnt act) | GAA30 FXN cntr 104 | FXN GAA850 conf 30
COc1ccc(C(=O)Cc2cc3cccc(OC)c3oc2=O)cc1	esBAF inh inconclusive
C[C@H]1CN([C@@H](C)CO)C(=O)Cc2cc(NC(=O)Cn3cnnn3)ccc2O[C@@H]1CN(C)S(=O)(=O)c1ccc(F)cc1	none (no result: MITF TRPM1 HTS, FXN GAA850 act, Wnt act)
Cc1ccc(OCCn2cnc3c(N)ncnc32)cc1	FXN GAA850 act 8.0 (no result: esBAF inh, Wnt act) | GAA30 FXN cntr inactive | FXN GAA850 conf 9.8
Cc1ccc(S(=O)(=O)Nc2ccc3c(c2)C(=O)N([C@H](C)CO)C[C@H](C)[C@H](CN(C)C(=O)CCCN(C)C)OCCCC[C@H](C)O3)cc1	none (no result: MITF TRPM1 HTS, FXN GAA850 act, Wnt act)
Nc1ncnc2c1ncn2C1OC(C(=O)NC2CC2)C(O)C1O (configuration not stated)	FXN GAA850 act 9.7 | GAA30 FXN cntr 25.9 | FXN GAA850 conf 14.9
CCC12C(=O)C(CC)(C(c3ccccc3)=C1c1ccccc1)[C@@H]1C(=O)N(c3ccccc3)C(=O)C12 (some centres not stated)	FXN GAA850 act 11.5 (no result: esBAF inh) | GAA30 FXN cntr inactive | FXN GAA850 conf 11.4
N/C(=N\OC(=O)c1ccccc1Cl)c1cccc([N+](=O)[O-])c1	none (no result: MITF TRPM1 HTS)
CC(=O)c1ccc(OCc2cc(C(=O)N3CCN4CCCC4C3)no2)cc1 (configuration not stated)	none
CCC(=O)N(C)C[C@H]1Oc2cc(C#CC3(O)CCCC3)ccc2S(=O)(=O)N([C@H](C)CO)C[C@@H]1C	none (no result: MITF TRPM1 HTS, FXN GAA850 act, Wnt act)
C[C@@H]1CN([C@H](C)CO)S(=O)(=O)c2ccc(C#C[C@@H](C)O)cc2O[C@@H]1CN(C)C(=O)CN(C)C	none (no result: MITF TRPM1 HTS, FXN GAA850 act, Wnt act)
COc1ccc(NC(=O)Nc2cc(C)ccc2OC)cc1	none (no result: Wnt act)
O=C(N[C@@H]1CC[C@H](CCn2cc(C3(O)CCCC3)nn2)O[C@@H]1CO)C1CCOCC1	none (no result: MITF TRPM1 HTS, FXN GAA850 act, Wnt act)
NS(=O)(=O)c1ccc(N/N=C/c2ccc3c(c2)OCO3)c([N+](=O)[O-])c1	none (no result: esBAF inh)
CCOC(=O)c1sc(Nc2nc3c(F)cccc3s2)cc1C	FXN GAA850 act 10.7 (no result: esBAF inh, Wnt act) | GAA30 FXN cntr 105.9 | FXN GAA850 conf 41.8
C=CCNC(=O)C1CC1(c1cccc(C)c1)c1cccc(C)c1 (configuration not stated)	Wnt act 42 (no result: MITF TRPM1 HTS, esBAF inh)
Cc1cccc2cc(CN(C(=O)c3cnccn3)C3CCCCC3)c(Cl)nc12	FXN GAA850 act 7.6 | GAA30 FXN cntr inactive | FXN GAA850 conf inactive
COc1ccc2c(c1OC)C(=O)N(c1cccc(C)c1)C2	none (no result: Wnt act)
O=C(Nc1cccc2ccccc12)c1ccccc1Cl	none
COc1ccccc1-c1nnc(SCc2ccccn2)n1C	none (no result: Wnt act)
O=C(NC(=S)Nc1ccccc1F)c1ccc(Br)o1	esBAF inh 49.3
CC(C)NC(=O)N(C)C[C@@H]1Oc2ccc(NS(=O)(=O)c3ccc(F)cc3)cc2C(=O)N([C@H](C)CO)C[C@H]1C	none (no result: MITF TRPM1 HTS, FXN GAA850 act, Wnt act)
COc1ccccc1NS(=O)(=O)c1cc(NC(=O)/C=C/c2cccs2)ccc1N1CCOCC1	FXN GAA850 act 9.9 | GAA30 FXN cntr inactive | FXN GAA850 conf inactive
CCCn1c(CNc2ccc(Br)cc2)nc2ccccc21	esBAF inh 48
COCCOC(=O)c1c(C)oc2ccc(NS(=O)(=O)c3cccs3)cc12	FXN GAA850 act 8.6 | GAA30 FXN cntr inactive | FXN GAA850 conf inactive

From PubChem BioAssay
